Laboratory results taken from PubChem BioAssay (Tox21).
Inconclusive results are not listed. The source made the active and inactive calls. Unless noted, calls come from the whole dose curve; as a rule, active = well fitted curve in the direction sought with a large enough effect in the repeat runs; inconclusive = weak or mixed curves; inactive = no such curve, though single readings can be large; an effect the other way counts as inactive or inconclusive.

What was measured:
[1] = qHTS assay to identify aromatase inhibitors - cell viability counter screen (AID 743084);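 note: cells stimulated with testosterone during compound exposure; nearly all actives have a fitted effect of over 55% in size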
[2] = biological target: Aryl hydrocarbon receptor (Homo sapiens) (UniProt P35869); assay: qHTS assay to identify small molecule that activate the aryl hydrocarbon receptor (AhR) signaling pathway (AID 743085);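 note: HG2L7.5c1 human HepG2 liver cells with stably integrated DRE-driven firefly reporter; series mostly up to about 70 µM; nearly all actives have a fitted effect of over 15% in size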
Procedure, shortened: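 Stably transfected human liver carcinoma cells (HG2L7.5c1; 20 DRE-firefly luciferase) were incubated 5 h, dosed, and kept 24 h at 37C. Agonism was scored from increased luciferase luminescence.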

[3] = qHTS assay to identify small molecule that activate the aryl hydrocarbon receptor (AhR) signaling pathway - cell viability counter screen (AID 743086);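 note: HepG2 liver cells carrying the AhR DRE luciferase reporter; series mostly up to about 70 µM; nearly all actives have a fitted effect of over 45% in size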
Procedure, shortened: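 HepG2-AhR-luc (HG2L7.5c1) cells, 4000/well, treated 24 h at 37 C with compound; viability measured as CellTiter-Fluor fluorescence after 30 min in the same wells as the luciferase read.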

[4] = biological target: Peroxisome proliferator-activated receptor gamma (Homo sapiens) (UniProt P37231); assay: qHTS assay to identify small molecule agonists of the peroxisome proliferator-activated receptor gamma (PPARg) signaling pathway (AID 743094; active = well fitted activation curve with a large enough effect in the signal ratio in the repeat runs, not every such curve was filed as active; the % refers to the signal ratio)
Procedure, shortened: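 GeneBLAzer PPARg UAS-bla HEK293H cells carrying a stably integrated beta-lactamase reporter were pre-incubated 5 h at 37C, then exposed to compounds in DMSO for 17 h at 37C; LiveBLAzer B/G FRET substrate was added for 1 h at room temperature and fluorescence read.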

[5] = biological target: Peroxisome proliferator-activated receptor gamma (Homo sapiens) (UniProt P37231); assay: qHTS assay to identify small molecule antagonists of the peroxisome proliferator-activated receptor gamma (PPARg) signaling pathway (AID 743191; calls by dose curve; note: series mostly up to about 63 µM; nearly all actives have a fitted effect of over 30% in size)
Procedure, shortened: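 GeneBLAzer PPARg UAS-bla HEK293H cells, 5 h post-plating, exposed to compounds 17 h at 37C. LiveBLAzer B/G FRET substrate added for 1 h at room temperature; beta-lactamase reporter read by fluorescence intensity.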

[6] = qHTS assay to identify small molecule antagonists of the peroxisome proliferator-activated receptor gamma (PPARg) signaling pathway - cell viability counter screen (AID 743194); note: nearly all actives have a fitted effect of over 55% in size
Procedure, shortened: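 Cytotoxicity counter screen in PPARg-bla HEK293H cells, same wells as reporter assay. Compounds plus 50 nM rosiglitazone (final) for 17 h at 37 C, then viability read by CellTiter-Glo luminescence.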

[7] = qHTS assay for small molecule agonists of the antioxidant response element (ARE) signaling pathway (AID 743202; active = well fitted activation curve with a large enough effect in the signal ratio in the repeat runs, not every such curve was filed as active; the % refers to the signal ratio)
Procedure, shortened: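 Agonist mode reporter screen: HepG2 cells with ARE-controlled beta-lactamase are incubated with test compounds for 16 h at 37 C, and beta-lactamase activity is measured as fluorescence of cleaved B/G FRET substrate.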

[8] = qHTS assay for small molecule agonists of the antioxidant response element (ARE) signaling pathway - cell viability counter screen (AID 743203; calls by dose curve; note: nearly all actives have a fitted effect of over 55% in size)
Procedure, shortened: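 CellSensor ARE-bla HepG2 cells, 2,000 per well, rested 5 hrs at 37C/5% CO2, then exposed to compound in DMSO for 16 hrs; viability read as CellTiter-Glo luminescence after 30 min at room temperature, in the reporter wells.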

[9] = qHTS assay for small molecule activators of the heat shock response signaling pathway - cell viability counter screen (AID 743209); note: nearly all actives have a fitted effect of over 50% in size
Procedure, shortened: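 CellSensor HSE-bla HeLa cells, plated overnight at 37 C/5% CO2, were exposed to compounds in DMSO for 5 h at 37 C. Viability was then read in the same wells by CellTiter-Glo luminescence after 30 min at room temperature.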

[10] = qHTS assay for small molecule activators of the heat shock response signaling pathway (AID 743210; active = well fitted activation curve with a large enough effect in the signal ratio in the repeat runs, with a control signal flat, not every such curve was filed as active; the % refers to the signal ratio;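 note: HeLa cells with beta-lactamase reporter driven by heat shock elements; series mostly up to about 63 µM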)
Procedure, shortened: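 Quantitative high-throughput format using an engineered HeLa line in which heat shock response elements drive beta-lactamase; after 5 h with compound, cells received a B/G FRET substrate and fluorescence was read.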

[11] = qHTS assay to identify small molecule agonists of the peroxisome proliferator-activated receptor delta (PPARd) signaling pathway - cell viability counter screen (AID 743211); note: nearly all actives have a fitted effect of over 55% in size
Procedure, shortened: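 In the same wells used for beta-lactamase reporter measurement, cytotoxicity is scored by CellTiter-Glo. HEK293H PPARd-bla cells receive compound for 17 h at 37C following a 5 h settling period.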

[12] = biological target: Peroxisome proliferator-activated receptor delta (Homo sapiens) (UniProt Q03181); assay: qHTS assay to identify small molecule antagonists of the peroxisome proliferator-activated receptor delta (PPARd) signaling pathway (AID 743215; active = well fitted inhibition curve with a large enough effect in the signal ratio in the repeat runs, not every such curve was filed as active; the % refers to the signal ratio;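 note: cells stimulated with agonist L165041 at 300 nM final during compound exposure; series mostly up to about 62 µM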)
Procedure, shortened: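 PPARd UAS-bla HEK293H cells were pre-incubated 5 h at 37 C, then given test compounds in DMSO plus agonist L165041 (300 nM final). After 17 h at 37 C, beta-lactamase FRET substrate was added; fluorescence read after 2 h at room temperature.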

[13] = qHTS assay to identify small molecule antagonists of the farnesoid-X-receptor (FXR) signaling pathway - cell viability counter screen (AID 743221; active = well fitted cell-killing curve with a large enough effect in the repeat runs, not every such curve was filed as active; note: nearly all actives have a fitted effect of over 50% in size)
Procedure, shortened: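 Here viability was scored by luminescence after CellTiter-Glo addition to wells already read for beta-lactamase. Prior treatment: compound plus CDCA (50 uM final), 16 h, 37 C, HEK 293T FXR-bla cells.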

[14] = biological target: Vitamin D3 receptor (Homo sapiens) (UniProt P11473); assay: qHTS assay to identify small molecule agonists of the vitamin D receptor (VDR) signaling pathway (AID 743222; calls by dose curve)
Procedure, shortened: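 VDR-bla cells were plated 4 h at 37C/5% CO2, then exposed to compounds in DMSO for 16 h. After LiveBLAzer B/G FRET substrate addition and 2 h at room temperature, beta-lactamase reporter fluorescence was read.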

[15] = biological target: Vitamin D3 receptor (Homo sapiens) (UniProt P11473); assay: qHTS assay to identify small molecule antagonists of the vitamin D receptor (VDR) signaling pathway (AID 743223; active = well fitted inhibition curve with a large enough effect in the signal ratio in the repeat runs, not every such curve was filed as active; the % refers to the signal ratio)
Procedure, shortened: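 Inhibition of agonist-driven VDR signalling is scored in VDR-bla cells: 3 nM final 1alpha,25-dihydroxyvitamin D3 plus compound, 16 h at 37C, then beta-lactamase detection by FRET substrate fluorescence after 2 h.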

[16] = biological target: Peroxisome proliferator-activated receptor delta (Homo sapiens) (UniProt Q03181); assay: qHTS assay to identify small molecule agonists of the peroxisome proliferator-activated receptor delta (PPARd) signaling pathway (AID 743212; calls by dose curve)
Procedure, shortened: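 Quantitative high-throughput agonist screen in a HEK293H beta-lactamase reporter line under UAS control. Compounds in DMSO, at 37 C. Fluorescence read after 2 h with FRET substrate at room temperature.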

[17] = biological target: Bile acid receptor (Homo sapiens) (UniProt Q96RI1); assay: qHTS assay to identify small molecule antagonists of the farnesoid-X-receptor (FXR) signaling pathway (AID 743217; active = well fitted inhibition curve with a large enough effect in the signal ratio in the repeat runs, not every such curve was filed as active; the % refers to the signal ratio)
Procedure, shortened: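 FXR-UAS-bla HEK 293T cells pre-incubated 5 h at 37 °C, then exposed to compounds with chenodeoxycholic acid (50 uM final) for 16 h at 37 °C. Beta-lactamase reporter read by LiveBLAzer B/G FRET substrate fluorescence after 2 h at room temperature.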

[18] = qHTS assay to identify small molecule agonists of the farnesoid-X-receptor (FXR) signaling pathway - cell viability counter screen (AID 743218); note: nearly all actives have a fitted effect of over 45% in size
Procedure, shortened: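 FXR-UAS-bla HEK 293T cells, plated 5 h at 37 C, were exposed to compounds for 16 h at 37 C. CellTiter-Glo was then added to the same wells as the bla readout; luminescence read after 30 min at room temperature.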

[19] = biological target: Bile acid receptor (Homo sapiens) (UniProt Q96RI1); assay: qHTS assay to identify small molecule agonists of the farnesoid-X-receptor (FXR) signaling pathway (AID 743220; active = well fitted activation curve with a large enough effect in the signal ratio in the repeat runs, not every such curve was filed as active; the % refers to the signal ratio)
Procedure, shortened: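 Beta-lactamase reporter under UAS control in GeneBLAzer FXR HEK 293T cells (5000/well) measured with LiveBLAzer FRET substrate after 2 h at room temperature. Compound exposure lasted 16 h at 37C.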

[20] = qHTS assay to identify small molecule antagonists of the peroxisome proliferator-activated receptor delta (PPARd) signaling pathway - cell viability counter screen (AID 743213); note: nearly all actives have a fitted effect of over 50% in size
Procedure, shortened: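 Cytotoxicity counter screen: CellTiter-Glo luminescence read 30 min after addition, in the same wells as the reporter assay. There, PPARd UAS-bla HEK293H cells (3000/well) were treated 17 h at 37 C with compound and 300 nM L165041.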

Measured: Potency

Chain of Peroxisome proliferator-activated receptor gamma (Homo sapiens) (P37231 whole entry, looked up): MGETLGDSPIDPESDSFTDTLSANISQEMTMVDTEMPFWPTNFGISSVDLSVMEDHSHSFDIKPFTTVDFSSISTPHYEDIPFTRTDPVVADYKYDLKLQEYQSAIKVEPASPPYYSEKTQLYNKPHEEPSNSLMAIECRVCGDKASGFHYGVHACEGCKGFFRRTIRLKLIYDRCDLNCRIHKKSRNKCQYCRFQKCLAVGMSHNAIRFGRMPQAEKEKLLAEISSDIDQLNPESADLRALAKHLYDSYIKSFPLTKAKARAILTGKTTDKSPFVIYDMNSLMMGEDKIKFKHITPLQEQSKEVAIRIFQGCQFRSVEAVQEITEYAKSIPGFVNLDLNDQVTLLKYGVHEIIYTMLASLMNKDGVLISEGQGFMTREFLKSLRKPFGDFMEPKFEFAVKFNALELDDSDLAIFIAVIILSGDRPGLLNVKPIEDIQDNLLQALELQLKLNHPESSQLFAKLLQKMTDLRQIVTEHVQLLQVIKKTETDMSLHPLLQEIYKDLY
Chain of Aryl hydrocarbon receptor (Homo sapiens) (P35869 whole entry, looked up): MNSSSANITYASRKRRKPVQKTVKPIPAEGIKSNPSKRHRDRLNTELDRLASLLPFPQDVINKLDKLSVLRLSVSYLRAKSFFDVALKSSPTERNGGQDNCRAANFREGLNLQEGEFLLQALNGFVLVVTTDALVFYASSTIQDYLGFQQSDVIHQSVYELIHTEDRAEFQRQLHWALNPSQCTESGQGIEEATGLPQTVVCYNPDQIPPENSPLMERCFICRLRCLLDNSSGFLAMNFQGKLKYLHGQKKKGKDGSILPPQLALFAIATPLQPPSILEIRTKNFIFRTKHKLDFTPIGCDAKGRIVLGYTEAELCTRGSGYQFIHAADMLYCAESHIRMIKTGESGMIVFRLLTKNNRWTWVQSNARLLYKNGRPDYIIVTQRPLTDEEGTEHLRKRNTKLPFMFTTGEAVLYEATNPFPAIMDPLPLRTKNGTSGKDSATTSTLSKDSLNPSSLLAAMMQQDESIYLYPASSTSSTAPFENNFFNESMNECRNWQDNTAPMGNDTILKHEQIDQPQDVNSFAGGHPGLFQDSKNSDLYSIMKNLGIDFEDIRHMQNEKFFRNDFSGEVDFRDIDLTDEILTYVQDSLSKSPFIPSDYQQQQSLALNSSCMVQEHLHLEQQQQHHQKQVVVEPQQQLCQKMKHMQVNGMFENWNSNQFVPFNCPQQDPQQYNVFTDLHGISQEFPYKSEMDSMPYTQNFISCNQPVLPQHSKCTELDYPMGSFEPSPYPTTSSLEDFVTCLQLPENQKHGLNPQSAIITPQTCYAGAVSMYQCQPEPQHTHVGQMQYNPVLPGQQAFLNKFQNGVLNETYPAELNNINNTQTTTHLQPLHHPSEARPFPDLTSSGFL
Chain of Peroxisome proliferator-activated receptor delta (Homo sapiens) (Q03181 whole entry, looked up): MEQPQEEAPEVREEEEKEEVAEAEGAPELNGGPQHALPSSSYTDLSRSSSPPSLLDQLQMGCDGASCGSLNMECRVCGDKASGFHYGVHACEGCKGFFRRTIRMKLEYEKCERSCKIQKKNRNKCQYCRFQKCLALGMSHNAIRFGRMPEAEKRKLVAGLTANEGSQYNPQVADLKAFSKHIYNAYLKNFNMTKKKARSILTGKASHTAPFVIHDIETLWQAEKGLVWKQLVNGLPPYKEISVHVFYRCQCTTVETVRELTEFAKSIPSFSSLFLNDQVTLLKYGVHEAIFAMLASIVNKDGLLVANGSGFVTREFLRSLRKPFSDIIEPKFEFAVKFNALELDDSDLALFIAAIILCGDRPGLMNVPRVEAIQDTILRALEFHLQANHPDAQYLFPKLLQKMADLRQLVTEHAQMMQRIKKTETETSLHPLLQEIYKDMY
Chain of Vitamin D3 receptor (Homo sapiens) (P11473 whole entry, looked up): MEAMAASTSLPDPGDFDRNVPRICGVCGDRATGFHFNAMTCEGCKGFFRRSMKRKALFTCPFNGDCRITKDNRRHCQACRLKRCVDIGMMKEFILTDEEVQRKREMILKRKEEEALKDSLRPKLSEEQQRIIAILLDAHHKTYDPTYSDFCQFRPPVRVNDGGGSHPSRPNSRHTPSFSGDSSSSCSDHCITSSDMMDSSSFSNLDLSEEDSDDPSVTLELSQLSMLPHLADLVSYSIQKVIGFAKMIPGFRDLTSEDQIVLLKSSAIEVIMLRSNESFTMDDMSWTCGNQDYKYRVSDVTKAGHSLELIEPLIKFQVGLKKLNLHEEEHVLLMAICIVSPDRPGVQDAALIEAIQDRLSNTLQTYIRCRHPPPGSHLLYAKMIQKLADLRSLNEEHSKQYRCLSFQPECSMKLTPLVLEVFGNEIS
Chain of Bile acid receptor (Homo sapiens) (Q96RI1 whole entry, looked up): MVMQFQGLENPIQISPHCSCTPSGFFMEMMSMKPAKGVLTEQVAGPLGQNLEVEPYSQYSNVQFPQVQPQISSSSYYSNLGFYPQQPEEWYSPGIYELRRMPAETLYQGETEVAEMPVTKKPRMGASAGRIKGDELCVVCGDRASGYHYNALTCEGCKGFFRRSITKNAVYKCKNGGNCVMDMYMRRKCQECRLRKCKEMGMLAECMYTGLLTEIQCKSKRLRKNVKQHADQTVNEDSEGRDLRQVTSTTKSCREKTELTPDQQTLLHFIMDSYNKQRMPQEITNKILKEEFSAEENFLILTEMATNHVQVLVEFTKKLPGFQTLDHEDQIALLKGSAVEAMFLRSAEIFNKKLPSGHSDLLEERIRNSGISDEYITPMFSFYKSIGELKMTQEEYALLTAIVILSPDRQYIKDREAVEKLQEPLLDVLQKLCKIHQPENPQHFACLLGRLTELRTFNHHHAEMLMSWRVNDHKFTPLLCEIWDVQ

CC(N)C(=O)OC(C)(C)Cc1ccc(Cl)cc1 (stereo not given)
inactive: [1] | [2] | [3] | [4] | [5] | [6] | [7] | [8] | [9] | [10] | [11] | [12] | [13] | [14] | [15]

Nc1nnc(-c2cccc(Cl)c2Cl)c(N)n1
inactive: [1] | [2] | [3] | [4] | [5] | [6] | [7] | [8] | [9] | [10] | [11] | [16] | [12] | [17] | [18] | [19] | [13] | [14] | [15]

CC(C)CCCC(C)(C)O
inactive: [1] | [2] | [3] | [4] | [5] | [6] | [7] | [8] | [9] | [11] | [16] | [20] | [12] | [18] | [13] | [14] | [15]

CCCCCCCCCC(C)=O
inactive: [1] | [2] | [3] | [4] | [5] | [6] | [7] | [8] | [9] | [11] | [16] | [12] | [18] | [13] | [14] | [15]

c1ccc2nccnc2c1
inactive: [1] | [2] | [3] | [4] | [5] | [6] | [7] | [8] | [9] | [10] | [11] | [20] | [17] | [18] | [19] | [13] | [14] | [15]

O=C1c2ccccc2C(=O)c2cc(S(=O)(=O)O)ccc21
inactive: [1] | [2] | [3] | [4] | [5] | [6] | [7] | [8] | [9] | [10] | [11] | [16] | [20] | [12] | [18] | [13] | [14] | [15]

CC(=C(CCOC(=O)C(C)C)SSC(CCOC(=O)C(C)C)=C(C)N(C=O)Cc1cnc(C)nc1N)N(C=O)Cc1cnc(C)nc1N
inactive: [1] | [2] | [3] | [4] | [5] | [6] | [7] | [8] | [9] | [10] | [11] | [16] | [12] | [17] | [18] | [19] | [13] | [14] | [15]

CC(=O)NCCCCCC(=O)O
inactive: [1] | [2] | [3] | [4] | [5] | [6] | [7] | [8] | [9] | [10] | [11] | [16] | [20] | [12] | [18] | [13] | [14] | [15]
